Assay outcomes from PubChem BioAssay.
The list is not random: actives were taken first. Their share in the collection is about 1.2%.
RAD54 inh = RAD54 (human) branch migration inhibition; Q92698; RAD54 Holliday junction branch migration, FAM/BHQ fluorescence; inhibition, % at 10.4 µM; hit rate 0.14% among 360,000;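 active = mean normalized replicate activity at least 40 and at least half of replicates scoring 40 or more; inconclusive = only one of the two criteria met; inactive = mean below 40 and under half of replicates reaching 40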;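 also: inhibitors cause a drop in the FAM fluorescence signal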
RAD52 anneal inh = inhibitors of human RAD52 DNA annealing; P43351; recombinant RAD52 DNA annealing, FRET fluorescence; hit rate 0.46% among 360,000; AID 651710; inhibition, % at 18.7 µM;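 active = every replicate showing at least 50% inhibition; inconclusive = mean inhibition at least 50% but not in every replicate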
Target sequence (P43351 whole entry, looked up): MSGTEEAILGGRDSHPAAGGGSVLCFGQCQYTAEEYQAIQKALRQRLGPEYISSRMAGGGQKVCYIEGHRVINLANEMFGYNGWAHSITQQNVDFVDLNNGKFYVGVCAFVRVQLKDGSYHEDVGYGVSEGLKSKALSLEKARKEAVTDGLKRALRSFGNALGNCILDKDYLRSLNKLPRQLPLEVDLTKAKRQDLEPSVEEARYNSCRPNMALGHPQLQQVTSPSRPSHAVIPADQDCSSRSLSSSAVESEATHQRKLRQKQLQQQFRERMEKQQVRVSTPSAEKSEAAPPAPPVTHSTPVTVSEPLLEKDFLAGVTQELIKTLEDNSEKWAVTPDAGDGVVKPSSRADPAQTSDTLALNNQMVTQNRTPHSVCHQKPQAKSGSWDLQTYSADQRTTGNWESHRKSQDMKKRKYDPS
NSD2 inh = inhibitors of human histone methyltransferase NSD2; hit rate 0.54% among 310,000; NSD2 peptide methylation, AlphaScreen, 120 min; AID 743445; inhibition, % at 12.5 µM; in the data active = inhibition above about 50%
Casp6 inh = inhibitors of human caspase-6 | P55212 | purified caspase-6, Z-VEID-R110 cleavage fluorescence | inhibition, % at 12.5 µM | hit rate 0.53% among 350,000;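 active = mean inhibition across replicates at least about 35%, with every replicate also reaching that limit, limit read from the data; inconclusive = only one of the two criteria met; inactive = neither criterion met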
Target sequence (P55212 24-179 limits assumed): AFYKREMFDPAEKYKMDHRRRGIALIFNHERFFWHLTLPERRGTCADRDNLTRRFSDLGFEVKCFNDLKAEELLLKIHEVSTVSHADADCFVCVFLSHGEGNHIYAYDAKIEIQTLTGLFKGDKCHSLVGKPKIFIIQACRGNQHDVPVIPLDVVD
Target sequence (P55212 194-293 limits assumed): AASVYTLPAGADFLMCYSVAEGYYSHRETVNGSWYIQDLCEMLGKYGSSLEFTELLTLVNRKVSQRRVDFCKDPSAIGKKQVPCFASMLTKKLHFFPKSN
N-glyco inh = blocks N-linked glycosylation in D54 reporter cells; hit rate 0.23% among 360,000; D54 ERlucT glycosylation luciferase reporter, 24 h; percent of 100 nM tunicamycin response; reporter increase, % at 12.5 µM;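 active = mean luciferase reporter signal, scaled so untreated is 0 and the glycosylation-blocking control 100, at or above a set limit in every replicate; inconclusive = mean reaches the limit but not every replicate does; inactive = mean below the limit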;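 also: luciferase carries N-glycosylation sites so blocking glycosylation raises the light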
Each line names hits and unclear results; the compound was inactive in the other large screens; ! = not confirmed by another sample.

O=C1/C(=C\c2ccco2)SC(=S)N1C1CCS(=O)(=O)C1 (stereo not given)	Casp6 inh 48.6
CN(C)C(=O)[C@H]1[C@H](CO)[C@H]2Cn3c(ccc(C4=CCCCC4)c3=O)[C@@H]1N2C	RAD52 anneal inh 63 (no result: NSD2 inh, N-glyco inh)
O=C(CSc1ccsc1[N+](=O)[O-])NCc1ccco1	Casp6 inh 46.3 (no result: RAD54 inh)
Cc1[nH]c2ccccc2c1/C=N/NC(=O)c1cc(-c2ccncc2)nc2ccccc12	N-glyco inh 37
Cn1c(=O)c(-c2ccccc2N)nc2ccccc21	none (no result: RAD54 inh, RAD52 anneal inh, Casp6 inh)
NC(=O)CC(NC(=O)Cc1cccc2ccccc12)c1ccc(NC2CCC2)c([N+](=O)[O-])c1 (stereo not given)	none (no result: NSD2 inh)
COc1cc(CN2CC3(CN(C)C3)c3c([nH]c4cc(OC)ccc34)[C@@H]2CO)cc(OC)c1	RAD52 anneal inh 54 (no result: RAD54 inh, NSD2 inh, Casp6 inh, N-glyco inh)
Cc1c(CC(=O)O)c(=O)oc2c(C)c(OCc3c(F)cccc3Cl)ccc12	none
COc1ccc(S(=O)(=O)Nc2ccc3c(c2)C(=O)N([C@@H](C)CO)C[C@@H](C)[C@H](CN(C)Cc2ccc(C(=O)Nc4ccccc4N)cc2)OCCCC[C@@H](C)O3)cc1	RAD52 anneal inh 55.3 (no result: NSD2 inh, N-glyco inh)
CC(C)NC(=O)N(C)C[C@@H]1OCc2ccccc2-c2ccccc2C(=O)N([C@@H](C)CO)C[C@H]1C	none (no result: NSD2 inh, N-glyco inh)
CN1CCN(C(=O)C[C@@H]2CC[C@H](NC(=O)c3ccc4c(c3)OCO4)[C@H](CO)O2)CC1	none (no result: NSD2 inh, N-glyco inh)
C[C@@H]1CN([C@@H](C)CO)C(=O)c2cc(NS(C)(=O)=O)ccc2O[C@@H](C)CCCCO[C@@H]1CN(C)C(=O)CCC(F)(F)F	none (no result: NSD2 inh, N-glyco inh)
O=S(=O)(NCC[C@@H]1CC[C@@H](NS(=O)(=O)c2cccc(Cl)c2)[C@@H](CO)O1)c1cccc(F)c1	none (no result: NSD2 inh, N-glyco inh)
COc1ccc(OC)c(/C=C2\N=C(c3ccccc3)OC2=O)c1	none
C[C@H](CO)N1C[C@H](C)[C@H](CN(C)S(=O)(=O)c2ccc(Cl)cc2)Oc2ccc(NC(=O)C3CC3)cc2C1=O	none (no result: NSD2 inh, N-glyco inh)
O=C(COc1ccc2ccc(=O)oc2c1)Nc1ccc(N2CCCCC2)cc1	RAD52 anneal inh 66.0
COC(=O)C[C@@H]1CC[C@H](NC(=O)c2ccc3c(c2)OCO3)[C@@H](CO)O1	Casp6 inh 43 (no result: RAD54 inh, NSD2 inh, N-glyco inh)
CN(C)CCCN(C(=O)c1ccc([N+](=O)[O-])s1)c1nc2cc3c(cc2s1)OCCO3	Casp6 inh 84
COC(=O)c1cc(S(=O)(=O)Nc2cccc(OC)c2)cn1C	none (no result: NSD2 inh)
COc1ccc(C(=O)Nc2ccc3ccccc3c2)c(OC)c1	Casp6 inh 43
Cc1noc(C)c1NC(=O)N(C)C[C@H]1Oc2ccc(NC(=O)c3ccncc3)cc2CC(=O)N([C@H](C)CO)C[C@@H]1C	none (no result: NSD2 inh, N-glyco inh)
COC1=C(Nc2ccccc2OC)C(=O)c2ccccc2C1=O	NSD2 inh 74.2
CN1/C(=C\C=C2/SC(=S)NC2=O)C(C)(C)c2ccccc21	none (no result: RAD54 inh, NSD2 inh)
COc1ccc2c(c1)[C@H]1[C@H](CO2)[C@H](c2ccccc2)[C@]2(C)C(=O)Nc3ccccc3C(=O)N12	N-glyco inh 66.6 (no result: NSD2 inh)
CN(C)C(=O)C[C@@H]1CC[C@@H]2[C@H](COC[C@H](O)CN2C(=O)c2ccncc2)O1	RAD52 anneal inh 70 (no result: NSD2 inh, N-glyco inh)
COc1ccc(/C=N/NC(=O)c2sccc2OCc2ccc(F)cc2)cc1OC	N-glyco inh 38 (no result: RAD52 anneal inh, Casp6 inh)
O=C(O)c1c2c(nc3ccc(S(=O)(=O)N4CCC(C(=O)NC5CCCCCC5)CC4)cc13)CCCC2	Casp6 inh 43.1 (no result: RAD54 inh)
COc1ccc(C2NC(=S)NC3=C2CCCC3=C2SCCS2)cc1 (stereo not given)	N-glyco inh 593
C[C@H](CO)N1C[C@H](C)[C@@H](CN(C)C(=O)c2ccccc2F)Oc2ncc(-c3ccc(F)cc3)cc2C1=O	none (no result: NSD2 inh, N-glyco inh)
CN(C)C(=O)c1cccc(-c2ccccc2[C@@H]2[C@@H](C#N)N(C(=O)C3CCCC3)[C@@H]2CO)c1	none (no result: RAD54 inh, NSD2 inh, N-glyco inh)
O=CC(O)C1OC(=O)C(O)C1O (stereo not given)	Casp6 inh 41.3 (no result: NSD2 inh)
CO[C@@H]1CN(C)C(=O)c2ccc(NC(=O)C3CC3)cc2OC[C@H](C)NC[C@H]1C	none (no result: NSD2 inh, N-glyco inh)
CCCN(C)C[C@H]1OCCCC[C@H](C)Oc2ccc(NS(=O)(=O)c3ccccc3)cc2C(=O)N([C@@H](C)CO)C[C@H]1C	none (no result: NSD2 inh, N-glyco inh)
COc1cc2c(cc1OC)C(=O)N1[C@H]3c4ccccc4OC[C@@H]3[C@H](c3ccccc3)[C@]1(C)C(=O)N2	N-glyco inh 41.1 (no result: NSD2 inh, Casp6 inh)
COc1cccc(C(NC(C)=O)c2nc(-c3ccc(F)cc3OC)cs2)c1 (stereo not given)	N-glyco inh 50
COc1ccc2c3c([nH]c2c1)[C@@H](CO)N(Cc1ccccc1OC)CC31CN(S(=O)(=O)c2ccccc2)C1	none (no result: RAD54 inh, NSD2 inh, N-glyco inh)
O=C(CCN1C(=O)/C(=C/c2ccco2)SC1=S)Nc1ccc(O)cc1C(=O)O	Casp6 inh 70
C=CC#CC[N+]1(CC#Cc2ccccc2)CCOCC1	RAD52 anneal inh 74 (no result: RAD54 inh, NSD2 inh)
COc1ccc2c(c1)OC[C@H]1[C@H]2N2C(=O)c3cc(OC)c(OC)cc3NC(=O)[C@@]2(C)[C@H]1c1ccccc1	N-glyco inh 47.3 (no result: NSD2 inh)
CC1=CCC(C(=O)O)C(C(=O)NC2CCCCC2)C1 (stereo not given)	Casp6 inh 41
CCCNC(=O)C[C@H]1CC[C@@H]2[C@H](COc3ccc(NS(=O)(=O)CC)cc3C(=O)N2C)O1	none (no result: NSD2 inh, N-glyco inh)
COc1cccc(CN2CC3(CN(C)C3)c3c([nH]c4cc(OC)ccc34)[C@H]2CO)c1	none (no result: RAD54 inh, NSD2 inh, N-glyco inh)
NC(=O)CC(NC(=O)Cc1ccc(Cl)cc1)c1ccc(NC2CCCC2)c([N+](=O)[O-])c1 (stereo not given)	N-glyco inh 49.0 (no result: NSD2 inh)
Cc1cc(N2C(=O)Cc3ccccc3C2=O)ccc1C(C)C	none
COc1ccccc1NC(C)=O	none (no result: RAD52 anneal inh, Casp6 inh)
O=C(Nc1ccc([N+](=O)[O-])cc1)c1cccc([N+](=O)[O-])c1	none
CCOC(=O)c1c(N)n(C2CC(C)(C)NC(C)(C)C2)c2nc3ccccc3nc12	RAD54 inh 83 (no result: RAD52 anneal inh, NSD2 inh, Casp6 inh)
C[C@H](CO)N1C[C@H](C)[C@@H](CN(C)S(=O)(=O)c2ccc3c(c2)OCCCO3)OCc2cn(nn2)CCCC1=O	Casp6 inh 47.0! (no result: NSD2 inh)
Cc1ccc(S(=O)(=O)Nc2cccc3c2O[C@H](CN(C)Cc2ccc(Oc4ccccc4)cc2)[C@@H](C)CN([C@H](C)CO)C3=O)cc1	none (no result: NSD2 inh, N-glyco inh)
O=C(CCN1C(=O)/C(=C/c2ccco2)SC1=S)Nc1ccc(C(=O)O)c(O)c1	Casp6 inh 74
NC(=O)CC(NC(=O)Cc1ccc(Cl)cc1)c1ccc(NC2CCCCC2)c([N+](=O)[O-])c1 (stereo not given)	N-glyco inh 45.3 (no result: NSD2 inh)
Cc1noc(C)c1S(=O)(=O)Nc1ccc2c(c1)CC(=O)N([C@H](C)CO)C[C@H](C)[C@H](CN(C)S(=O)(=O)c1c(C)noc1C)O2	none (no result: NSD2 inh, N-glyco inh)
O=C(O)c1c2c(nc3ccc(S(=O)(=O)N4CCC(C(=O)NCc5ccc(Cl)cc5)CC4)cc13)CCCC2	Casp6 inh 64.5
CO[C@@H]1CN(C)C(=O)c2ccc(NC(=O)Nc3cccc(F)c3)cc2OC[C@@H](C)N(C(=O)Nc2c(C)noc2C)C[C@@H]1C	none (no result: RAD54 inh, NSD2 inh, N-glyco inh)
O=C(O)C(c1ccccc1)N1C(=O)/C(=C\c2ccc(-c3ccc(Br)cc3)o2)SC1=S (stereo not given)	Casp6 inh 71
CN(CCc1ccccc1)C1CCCN(S(=O)(=O)c2cccc(F)c2)C1 (stereo not given)	none
O=C(Nc1cccc(-n2cnnn2)c1)c1cc(Cl)ccc1Cl	N-glyco inh 34
CN1C(=O)c2cc(NC(=O)Nc3ccc(Cl)cc3)ccc2OC[C@@H]2O[C@@H](CC(=O)NCCN3CCCCC3)CC[C@H]21	RAD52 anneal inh 52.6 (no result: NSD2 inh, N-glyco inh)
CN(C)c1cccc2c1c(NS(=O)(=O)c1cn(C)cn1)nn2C	NSD2 inh 78, Casp6 inh 52
COCCN(C(=O)CNC(=O)c1ccco1)C(C(=O)NC1CCCC1)c1ccccc1 (stereo not given)	none
